These results are taken from PubChem BioAssay (NCI).

Compounds without any hit were thinned out: in the full panel of roughly 83,000, 20% have a hit.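 Results are percent growth after 48 hours of single-concentration exposure. 100 means growth as in untreated cells, lower positive values show inhibition; negative values down to -100 show cell death.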 Unmarked numbers belong to inactive results. Active and inactive are the calls of the source. How the source made its calls: active means growth percent below 10; inactive means the rest.

This test has as its system HCC-2998 colon. In words: NCI-60 one-dose screen, 48 h (100 = growth as untreated, 0 = no growth, -100 = all killed). To be noted: 10 µM unless noted.
Regarding `COc1ccc(N=Nc2c(N)nn3c(-c4ccc(OC)c(OC)c4)ccnc23)cc1`, the growth was -35.9% (active). Next, `CC1=C(C)C(=O)C(NCCN2CCOCC2)=C(Br)C1=O`: 101%; `COc1ccc(Nc2ncnc3sc4c(c23)CCN(Cc2ccccc2)C4)cc1`: 105%. Next, `CCCCCCCCCc1ccc(C(=O)Nc2cc(C)ccc2C(=O)OC)cc1`: 122%; `O=C(N/N=C/c1ccc(Cl)o1)c1[nH]c2ccc(Br)cc2c1-c1ccccc1`: -26% (active); `O=C(N/N=C/c1occc1Br)c1[nH]c2ccc(Br)cc2c1-c1ccccc1`: -89.6% (active).

`c1n[nH]cc1-c1nc2ccc3cn[nH]c3c2c2c1CCCC2`: the growth is 104%. Take `Cc1ccc(C(=O)Nc2cc(-n3ccnc3)cc(C(F)(F)F)c2)cc1-n1cc(-c2cnc3cccnn23)nn1`: the growth was 86.3%. To `COc1ccc(-c2nc3ccc(-c4nnc(SCc5ccccc5)o4)cc3[nH]2)cc1` belongs 25.4%; to `Cc1ccc(C2CC(c3ccc(NC(=S)Nc4ccccc4)cc3)=NN2c2ccc(S(N)(=O)=O)cc2)cc1` (centres undefined), -16.9% (active). To `COc1ccc(C(=O)NNC(=O)CSc2nc3sc4c(c3c(=O)n2-c2ccc(Cl)cc2)CCCC4)cc1` belongs 111%; to `Cc1[nH]nc2ccc3nc(-c4cn[nH]c4C(F)(F)F)c4c(c3c12)CCCC4`, -16.6% (active). Next, `CCC(=O)c1c2c(c3ccc4c5ccccc5ccc4n13)C(=O)c1ccccc1C2=O`: 65.4%; `Cn1cc(-c2cc3nc(-c4cn(C)c5ncc(Br)cc45)cc(N)n3n2)c2cc(F)ccc21`: -14.5% (active).
